Bioassay records: PubChem BioAssay, National Center for Advancing Translational Sciences (NCATS)
Pf growth 96h = Primary qHTS for delayed death inhibitors of the malarial parasite plastid, 96 hour incubation; P. falciparum luciferase reporter growth, 96 h; Potency, µM (top dose mostly 28.7 µM), inactives show at the top dose activity change, negative = inhibition, usual class: inhibitors; actives 6.9% (n = 320,000); AID 504834, 2011; note: potency is the fitted concentration of half-maximal effect; % is set by controls: 0 for no effect and ±100 for the full control effect
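Erythrocytes infected with luciferase-expressing P. falciparum were dispensed at 2% hematocrit and 0.05% parasitemia (final), then incubated with compounds 96 hours at 37 C in 5% CO2. Luminescence after detection reagent addition reported growth.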
Shiga inhibitor = A qHTS for Small Molecule Inhibitors of Shiga Toxin | Vero cells, Shiga toxin protein synthesis inhibition reporter | inhibition, % at 38.7 µM | actives 9.2% (n = 290,000); in the data active = inhibition mostly above about 28%, no sharp cut-off; inactive = mostly below about 43%; note: 0% is about no effect
Sm TGR inh = qHTS Assay for the Inhibitors of Schistosoma Mansoni Peroxiredoxins; Schistosoma mansoni thioredoxin glutathione reductase (TGR), Q962Y6; purified TGR, DTNB reduction, TNB absorbance 405 nm; Potency, µM (titrated, usually from 114 µM), for inactives: at the highest dose activity change, negative = inhibition, usual class: inhibitors; actives 3% (n = 360,000); note: potency is the fitted concentration of half-maximal effect; % is set by controls: 0 for no effect and ±100 for the full control effect; nearly all actives have a fitted effect of over 60% in size
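Kinetic colorimetric format: TGR-catalysed, NADPH-driven DTNB reduction monitored via TNB absorbance. Enzyme dispensed at 20 nM; compound exposure 15 min at room temperature before reaction start.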
Cycloheximide cs = Cycloheximide Counterscreen for Small Molecule Inhibitors of Shiga Toxin | actives 12% (n = 300,000) | cell reporter, cycloheximide protein synthesis inhibition counterscreen | max response, %; in the data active = max response mostly above about 13%, no sharp cut-off; inactive = mostly below about 14%; note: read at 38.3 µM for the half of the compounds with a filed dose; 0% is about no effect
Pf growth 48h = Primary qHTS for delayed death inhibitors of the malarial parasite plastid, 48 hour incubation. actives 5.9% (n = 310,000). Potency, µM (doses to about 28.7 µM), without a hit: at the highest dose activity change, negative = inhibition, hits mostly inhibitors. P. falciparum luciferase growth in erythrocytes, 48 h. AID 504832, 2011; note: potency is the fitted concentration of half-maximal effect; % is set by controls: 0 for no effect and ±100 for the full control effect
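Growth was read as firefly luciferase luminescence after a 48 h, 37 C, 5% CO2 exposure of compounds to reporter-bearing P. falciparum cultures (0.1% parasitemia, 2% hematocrit final) in Albumax-supplemented RPMI 1640.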
NS1 inh = qHTS Assay for Inhibitors of Influenza NS1 Protein Function; Potency, µM (highest dose often 46.1 µM), inactives show at the top dose activity, positive = more growth; actives 0.4% (n = 270,000); AID 2326, 2010; calls by dose curve; note: potency is the fitted concentration of half-maximal effect; actives are rising curves; nearly all actives have a fitted effect of over 50% in size
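Compounds were scored for reversing the slow growth caused by influenza A NS1 in S. cerevisiae, measured by optical density at 600 nm. Assay medium contained 2% galactose at pH 6.0; NS1-free yeast of the same strain were the positive control.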
The depositor's hits bear a star; u = inconclusive; x = not tested or not shown; [ ] = another dose, or the depositor's remark. Shown are actives, neighbours in structure and some others; about 21% of the full set was active somewhere. Unless noted, calls come from the whole dose curve; as a rule, active = well fitted curve in the direction sought with a large enough effect; inconclusive = small, poorly fitted or top-dose-only effect, or another doubt; inactive = no such curve, though single readings can be large; an effect the other way counts as inactive or inconclusive.

SMILES	Pf growth 96h	Shiga inhibitor	Sm TGR inh	Cycloheximide cs	Pf growth 48h	NS1 inh
O=c1cc(-c2ccccc2)n2c(SCc3cccc([N+](=O)[O-])c3)nnc2[nH]1	x	x	18.9%	x	x	x
O=C(O)CC[C@@H](C(=O)O)N1C(=O)c2ccccc2C1=O	24.5%	-4.5	8.2%	-2.2	-10.0%	u
COc1ccc(-c2c[n+]3c(n2-c2ccccc2)SCC3)cc1OC	u	-5.9	-14.5%	-2.8	1.31µM*	x
COc1ccc(NC(=O)COC(=O)CN2C(=O)C3CCCCC3C2=O)cc1OC (stereo not drawn)	-8.6%	x	-8.6%	x	4.1%	x
c1cncc(-c2noc(-c3cccc4ccccc34)n2)c1	x	89.2*	-2.2%	45.3*	79.8%	-6.0%
CCC(Oc1ccc(F)cc1)C(=O)Nc1c(C(=O)c2ccc(C)cc2)oc2ccccc12 (stereo not drawn)	x	x	12.0%	x	x	x
Cc1ccc2c(c1)N(C)/C(=C/c1cccc[n+]1CCO)S2	15.8%	5.1	6.5%	-3.2	1.85µM*	-0.6%
CCC(=O)Nc1ccc2c(c1)ncn2C	u	5.1	x	-2.0	21.1%	0.2%
c1ccc2oc(NC3=NCN(CC4CCCO4)CN3)nc2c1 (stereo not drawn)	x	81.4*	-1.2%	28.7*	112.1%	4.2%
C=CCNc1nnc(SCC(=O)N2CCC(C(N)=O)CC2)s1	u	x	3.4%	x	18.9%	x
CN(Cc1ccccc1)C(=O)COC(=O)CNS(=O)(=O)c1ccc2ccccc2c1	12.0%	x	3.8%	x	-9.8%	x
O=C(Nc1ccccc1F)c1oc2ccccc2c1NC(=O)C12CC3CC(CC(C3)C1)C2	x	x	2.5%	x	x	x
CCCCOc1ccc(-c2ncc(N)cn2)cc1	207.4%	114.4*	2.3%	53.2*	147.5%	-1.1%
O=C(NNC(=S)NCc1ccc(Cl)cc1)c1ccc(Br)o1	24.0%	31.6	x	8.8	21.1%	-1.9%
O=C(COc1ccc(S(=O)(=O)N2CCCC2)cc1)Nc1ccc2c(c1)OCCO2	58.5%	44.3*	x	24.1*	u	-8.2%
CNc1nnc(Sc2ncccc2[N+](=O)[O-])s1	u	-1.5	u	-2.8	9.28µM*	1.2%
CCS(=O)(=O)CCSC(=N)N	-48.1%	-3.5	-7.3%	-2.1	x	1.5%
C[n+]1cn(CC(O)COCc2ccccc2)c2ccccc21 (stereo not drawn)	4.65µM*	-11.3	3.7%	-1.3	u	7.4%
CCCn1nnnc1NCc1cccc(Cl)c1	1.9%	12.1	1.6%	0.4	29.4%	8.1%
COc1cc(-c2noc(-c3ccc(N4CCN(C)CC4)c([N+](=O)[O-])c3)n2)cc(OC)c1OC	x	x	-33.3%	x	x	x
CNc1c(N)c(=O)oc2ccccc12	u	18.2	-5.0%	7.2	38.6%	x
CC(C)CN1CN(Cc2ccccc2)CNC1=S	u	-6.1	1.6%	-3.8	5.3%	8.5%
CCCc1nnc(NC(=O)OCC)s1	-16.2%	4.4	-0.4%	-1.5	50.9%	-1.4%
CCCc1n(CC(O)COC2CCCCC2)c2ccccc2[n+]1C (stereo not drawn)	-2.1%	-15.9	0.0%[57.1 µM]	-2.3	4.15µM*	-2.5%
Cc1cc(C)c2nc(/N=C(\N)NC(=O)Nc3ccccc3)nc(C)c2c1	13.1µM*	-5.3	7.8%	6.4	1.85µM*	u
SMILES	Pf growth 96h	Shiga inhibitor	Sm TGR inh	Cycloheximide cs	Pf growth 48h	NS1 inh
COC(=O)CC1(c2ccc(OC)cc2)C(=O)c2ccccc2C1=O	-3.5%	-5.1	0.0%	-1.8	-10.8%	-3.4%
CCCCc1ccc(NC(=O)N2CCNC(=O)C2CC(=O)Nc2ccsc2C(=O)OC)cc1 (stereo not drawn)	10.2%	-9.4	-16.2%	0.4	-21.5%	7.5%
O=C(COc1ccc(/C=N/NC(=O)c2ccncc2)cc1)Nc1cccc([N+](=O)[O-])c1	u	25.3	3.0%	11.9	-1.9%	5.4%
Cc1ccc(-c2ccc(CCC(=O)O)n2NC(=O)c2cccs2)cc1	x	2.3	-23.5%	33.9*	1.8%	u
Cc1nc2ccc(C(=O)Nc3ccc4nc[nH]c4c3)cc2[nH]1	-10.0%	-8.1	5.6%	5.4	26.0%	4.1%
CCN1CCc2nc(NC(=O)c3ccc(S(=O)(=O)N(C)C)cc3)sc2C1	-9.3%	25.7	-15.8%	7.9	83.8%	x
Cc1ccc(C(C)(C)NC(=O)C2CCC(=O)N(CCCN3CCOCC3)C2)cc1 (stereo not drawn)	u	-3.9	-13.3%	-3.4	17.0%	5.7%
Cc1ccc2c(Cl)c(C(=O)NC3CC3)sc2c1	111.0%	61.1*	-7.0%	47.1*	86.5%	-16.0%
O=C(Nc1nccs1)c1ccc(COc2ccccc2Cl)o1	u	80.6*	-22.5%	60.3*	66.5%	x
COc1ccc(C(=O)Nc2cccc(-c3csc(C)n3)c2)cc1S(=O)(=O)N1CCCC1	13.1µM*	x	-6.5%	x	11.7µM*	x
Cc1ccc(NC(=O)Nc2cccs2)c(Cl)c1	224.0%	107.2*	5.2%	56.8*	84.2%	-22.7%
CC(C)(C)C1=CC(=O)C(=O)C(C(C)(C)C)=C1	-25.7%	-3.3	20µM*	1.1	-20.5%	-19.2%
COc1cc(NC(=O)c2cc3nc(C)cc(C)n3n2)c(OC)cc1Cl	15.8%	62.4*	3.7%	52.8*	105.7%	11.1%
Cc1cccc(N2CCN(C(=O)CCC(=O)N3CC(C)Oc4ccc(C)cc43)CC2C)c1 (stereo not drawn)	-0.5%	4.4	0.8%	-2.1	13.1µM*	12.7%
COc1ccc(CCn2c(C)ccc2C)cc1OC	8.28µM*	9.9	u	-3.4	5.22µM*	9.7%
c1cncc(-c2nc(NCc3cccs3)c3ccccc3n2)c1	13.1µM*	-12.2	u	-1.5	u	x
COc1cc(NC(=O)c2cc(OC)c(OC)c(OC)c2)ccc1NC(=O)c1cccs1	u	-42.1	8.4%	0.6	-18.8%	17.4%
CCN1C/C(=C/c2cccc([N+](=O)[O-])c2)C(=O)/C(=C/c2cccc([N+](=O)[O-])c2)C1	2.33µM*	1.4	-29.0%	-6.6	1.65µM*	-18.1%
O=C1CCCC(=O)C1=C1SCCS1	-29.3%	-6.6	-8.3%	-4.5	15.5%	2.0%
N#C/C(=C(/O)c1cccc(F)c1)c1nc2ccccc2s1	111.0%	7.6	-21.2%	11.6*	66.7%	-34.5%
CCn1nc(-c2ccccc2)c(-c2ccccc2)c(C(=O)Nc2ccccc2C#N)c1=O	x	x	0.7%	x	x	x
COc1cc(CN(C(=O)c2ccccc2)c2ccccn2)cc(OC)c1OC	x	x	-4.7%	x	x	x
